Measured values from PubChem BioAssay.
Active and inactive are the calls of the source.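 The calls were made as follows, unless noted: active = fluorescence slope higher than the sample average by over 3 SD (cut at about -0.22 in these data, passing the limit was not always enough); inactive = the rest.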

Tested on: not listed separately
Test: endothelial E-selectin expression blockers – imaging, HUVEC, immunofluorescence, MLSMR starter and 10KST1 sets, primary screen (AID 487;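 active = visually confirmed hit in the image check and inhibition above 20%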;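 as to inhibition: signal is fraction of cell area covered by stained E-selectin grains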;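 as to nuclei count: 100% = median nuclei count of all wells on the same plate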)
Settings: HUVEC TNFalpha-induced E-selectin immunofluorescence imaging, at 2 µM; inhibition: stronger effect = higher value; nuclei count: measured here: cell number, toxicity

SMILES | nuclei count [%] | inhibition
CCCC(NC(=O)c1ccccc1)c1nc2ccccc2n1Cc1ccc(C(=O)OC)o1 (configuration not stated) | 119 | -91.8% (inactive)
O=C(NC1CCCC1)C(c1ccco1)N(Cc1ccccc1)C(=O)c1csnn1 (configuration not stated) | 107 | -9.3% (inactive)
O=C(Oc1cccc2cccnc12)c1cccc(-n2cnnn2)c1 | 93.4 | -16.1% (inactive)
Cc1cc(C(N)=O)c2cc(Br)ccc2n1 | 120 | -54% (inactive)
Cc1nc2ccc(S(=O)(=O)NC(C(=O)NCc3cccs3)C(C)C)cc2s1 (configuration not stated) | 106 | -28.8% (inactive)
CCN(CC)c1ccc(NC(=O)CN2C(=O)CC(C)(C)S(=O)(=O)c3ccccc32)c(C)c1 | 125 | -63.3% (inactive)
O=c1[nH]cnc2c1nc(SCc1ccccc1)n2C1OC(CO)C(O)C1O (configuration not stated) | 110 | -9.9% (inactive)
Cc1ncc(CSc2nc3ccccc3[nH]2)c(N)n1 | 109 | -37.5% (inactive)
CN(C(=O)c1ccccc1Cl)c1ccccc1 | 92.5 | -28.1% (inactive)
CCCSc1nc(N)c(C#N)c(-c2ccc(C)cc2)c1C#N | 141 | -31.9% (inactive)
CC1(C)CC(=O)C2=C(C1)NC(=O)CC2C(=O)NCc1ccc(F)cc1 (configuration not stated) | 87.8 | 3.2% (inactive)
CCN(CC)CCCN1C(=O)C(=O)/C(=C(/O)c2ccc3c(c2)OCO3)C1c1ccccn1 (configuration not stated) | 90.7 | -18.3% (inactive)
CCOC(=O)C1CCN(c2cc(C)nc3cc(-c4cccc(F)c4)nn23)CC1 | 99.1 | -82.8% (inactive)
COCCNC(=O)C(c1ccc(C)o1)N(Cc1ccc(OC)cc1)C(=O)Cn1nnc2ccccc21 (configuration not stated) | 82.9 | 25.3% (inactive)
CCN1CCN(c2ncnc3c2cnn3-c2ccc(C)cc2C)CC1 | 112 | 1.5% (inactive)
Cc1cccc(C2c3c(n(C)c(=O)n(C)c3=O)N=C3c4ccccc4C(=O)C32)c1 (configuration not stated) | 113 | -348% (inactive)
CCOC(=O)c1cc2c(=O)n3ccccc3nc2n(CCCOC)c1=NC(C)=O | 82.5 | -33.6% (inactive)
CCOc1ccccc1CNC(=O)CCN1C(=O)COc2ccccc21 | 94.5 | -71.5% (inactive)
COc1cc2c(cc1OC)CN(C(=O)CSc1nc3[nH]ncc3c(=O)n1-c1ccccc1)CC2 | 87 | -7.3% (inactive)
O=C(O)C1CC=CCC1C(=O)NCc1ccccc1 (configuration not stated) | 107 | -28.4% (inactive)
CCCNc1nc2c(c(=O)n(C)c(=O)n2C)n1Cc1cccc(C)c1 | 148 | -95.3% (inactive)
Cc1ccc2c(c1)NC(=O)C(CC(=O)NC1CCCCC1C)O2 (configuration not stated) | 114 | 21.5% (inactive)
Cc1cccc(N2CCN(C(=O)CCn3c(=S)[nH]c4cc5c(cc4c3=O)OCO5)CC2C)c1 (configuration not stated) | 97.2 | -1.8% (inactive)
CC1CN(Cc2nc3c(c(=O)[nH]c(=O)n3C)n2CC(N)=O)CC(C)O1 (configuration not stated) | 111 | -33% (inactive)
Cc1[nH]nc(N=CC2=C(O)CC(C)(C)CC2=O)c1-c1ccccc1 | 95.3 | 15.4% (inactive)
Cc1ccc(N2C(=O)c3ccccc3C2O)nc1 (configuration not stated) | 117 | -15.9% (inactive)

Biological target: Voltage-gated potassium channel subunit beta-2 (Rattus norvegicus) (UniProt P62483)
Sequence (P62483 whole entry, looked up): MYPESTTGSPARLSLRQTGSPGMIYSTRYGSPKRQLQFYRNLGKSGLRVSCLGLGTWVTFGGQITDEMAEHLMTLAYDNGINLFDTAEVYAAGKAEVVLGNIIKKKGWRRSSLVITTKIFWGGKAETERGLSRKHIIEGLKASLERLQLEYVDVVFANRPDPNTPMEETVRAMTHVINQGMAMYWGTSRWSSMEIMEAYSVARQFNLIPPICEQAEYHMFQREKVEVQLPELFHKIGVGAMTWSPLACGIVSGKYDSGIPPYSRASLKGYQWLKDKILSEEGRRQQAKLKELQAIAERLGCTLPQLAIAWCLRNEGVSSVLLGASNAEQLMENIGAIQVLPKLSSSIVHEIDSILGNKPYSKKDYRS
Test: inhibitors of rat Kvbeta2 reductase activity – biochemical, NADPH fluorescence, primary screen (AID 622);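 also: slope of raw intensity against log time taken from 70 to 1610 s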
Settings: recombinant KvBeta, 4-cyanobenzaldehyde reduction, at 10 µM, stronger effect = higher value

SMILES | fluorescence slope
Cc1cccc2sc(NC(=O)CN(C)S(=O)(=O)c3cccs3)nc12 | -0.432 (inactive)
CCOc1cc(NC(=O)c2ccco2)c(OCC)cc1NC(=O)Cc1cccc(OC)c1 | -0.397 (inactive)
CC(=O)Nc1c2c(nn1-c1ccc(C)cc1C)CSC2 | -0.562 (inactive)
CC(CC(=O)NC1CCSC1=O)c1ccccc1 (configuration not stated) | -0.452 (inactive)
Cc1c(C(=O)O)c(-c2ccccc2)nn1-c1ccccc1 | -0.39 (inactive)
Cc1nnc(SCCn2c(Br)nc3c2c(=O)n(C)c(=O)n3C)s1 | -0.374 (inactive)
COc1ccccc1NC(=O)Cc1noc(CSc2cc(C)c3ccccc3n2)n1 | -0.337 (inactive)
COc1cccc2sc(NC(=O)c3ccc(S(=O)(=O)N4CCOCC4)cc3)nc12 | -0.289 (inactive)
C=CCN(C(=O)CNC(=O)c1ccco1)C(C(=O)NC1CCCCC1)c1ccccc1F (configuration not stated) | -0.612 (inactive)
O=C(Nc1ccc(OC(=O)c2ccco2)cc1)c1ccco1 | -0.442 (inactive)
CCOc1ccc2ccccc2c1C(=O)N1CCN(c2ccccc2)CC1 | -0.423 (inactive)
Cc1ccc(C)c2[nH]c(=O)c(CCNC(=O)CC(C)(C)C)cc12 | -0.557 (inactive)
CC(=O)c1ccc(OCC(O)CN2CC(C)OC(C)C2)cc1 (configuration not stated) | -0.613 (inactive)
O=c1[nH]c(SCc2ccccc2Cl)nc2c1CCCC2 | -0.295 (inactive)
CCCC(NC(=O)c1ccccc1)c1nc2ccccc2n1Cc1ccc(C(=O)OC)o1 (configuration not stated) | -0.372 (inactive)
O=C(NC1CCCC1)C(c1ccco1)N(Cc1ccccc1)C(=O)c1csnn1 (configuration not stated) | -0.582 (inactive)
O=C(Oc1cccc2cccnc12)c1cccc(-n2cnnn2)c1 | -0.494 (inactive)
Cc1cc(C(N)=O)c2cc(Br)ccc2n1 | -0.436 (inactive)
Cc1nc2ccc(S(=O)(=O)NC(C(=O)NCc3cccs3)C(C)C)cc2s1 (configuration not stated) | -0.612 (inactive)
CCN(CC)c1ccc(NC(=O)CN2C(=O)CC(C)(C)S(=O)(=O)c3ccccc32)c(C)c1 | -0.465 (inactive)

SMILES | fluorescence slope
O=c1[nH]cnc2c1nc(SCc1ccccc1)n2C1OC(CO)C(O)C1O (configuration not stated) | -0.597 (inactive)
Cc1ncc(CSc2nc3ccccc3[nH]2)c(N)n1 | -0.606 (inactive)
CN(C(=O)c1ccccc1Cl)c1ccccc1 | -0.561 (inactive)
CCCSc1nc(N)c(C#N)c(-c2ccc(C)cc2)c1C#N | -0.382 (inactive)
CC1(C)CC(=O)C2=C(C1)NC(=O)CC2C(=O)NCc1ccc(F)cc1 (configuration not stated) | -0.342 (inactive)
CCN(CC)CCCN1C(=O)C(=O)/C(=C(/O)c2ccc3c(c2)OCO3)C1c1ccccn1 (configuration not stated) | -0.495 (inactive)
CCOC(=O)C1CCN(c2cc(C)nc3cc(-c4cccc(F)c4)nn23)CC1 | -0.35 (inactive)
COCCNC(=O)C(c1ccc(C)o1)N(Cc1ccc(OC)cc1)C(=O)Cn1nnc2ccccc21 (configuration not stated) | -0.648 (inactive)
CCN1CCN(c2ncnc3c2cnn3-c2ccc(C)cc2C)CC1 | -0.538 (inactive)
Cc1cccc(C2c3c(n(C)c(=O)n(C)c3=O)N=C3c4ccccc4C(=O)C32)c1 (configuration not stated) | -0.383 (inactive)
CCOC(=O)c1cc2c(=O)n3ccccc3nc2n(CCCOC)c1=NC(C)=O | -0.133 (active)
CCOc1ccccc1CNC(=O)CCN1C(=O)COc2ccccc21 | -0.379 (inactive)
COc1cc2c(cc1OC)CN(C(=O)CSc1nc3[nH]ncc3c(=O)n1-c1ccccc1)CC2 | -0.492 (inactive)
O=C(O)C1CC=CCC1C(=O)NCc1ccccc1 (configuration not stated) | -0.41 (inactive)
CCCNc1nc2c(c(=O)n(C)c(=O)n2C)n1Cc1cccc(C)c1 | -0.567 (inactive)
Cc1ccc2c(c1)NC(=O)C(CC(=O)NC1CCCCC1C)O2 (configuration not stated) | -0.51 (inactive)
Cc1cccc(N2CCN(C(=O)CCn3c(=S)[nH]c4cc5c(cc4c3=O)OCO5)CC2C)c1 (configuration not stated) | -0.614 (inactive)
CC1CN(Cc2nc3c(c(=O)[nH]c(=O)n3C)n2CC(N)=O)CC(C)O1 (configuration not stated) | -0.567 (inactive)
Cc1[nH]nc(N=CC2=C(O)CC(C)(C)CC2=O)c1-c1ccccc1 | -0.344 (inactive)
Cc1ccc(N2C(=O)c3ccccc3C2O)nc1 (configuration not stated) | -0.587 (inactive)
